Only a selection was taken, and hits are over-represented in it overall.
VCAM1 pot – enhances TNF alpha induced VCAM1 expression in HUVEC; HUVEC TNFa-stimulated VCAM-1 immunofluorescence, high-content imaging; scaled per plate to unstimulated/TNFa-only wells; activation, % at 2 µM; 93,000 tested, 0.19% active; AID 808;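 active = activation above the screen mean plus 3 SD, with well images confirming the hit on visual review, cut at about 28% in these data, passing the limit was not always enough; inconclusive = activation above that limit but images do not confirm it; inactive = activation not above that limit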;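 note: signal is the number of cytoplasmic VCAM-1 stained grains per positive cell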
VCAM1 pot confirm – potentiators of TNFa-induced VCAM1 expression, confirmation, imaging, HUVEC, triplicate retest; shares compounds with VCAM1 pot; HUVEC TNFa-stimulated VCAM-1 immunofluorescence imaging; activation, % at 2 µM; 230 tested, under 10 active;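 active = activation above 30% in triplicate retests at 2 µM, then confirmed by visual review of the well images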
Numbers stand for hits.

CC(=O)N(Cc1ccccc1)c1ncc2c(n1)c(=O)c(C#N)c1ccccn12 was read as VCAM1 pot inactive.
Screening O=C(COc1ccc2ccccc2c1)N1CCN(c2ccccc2O)CC1 returned VCAM1 pot inactive.
`CCC(C)[C@@H](NC(=O)OC(C)(C)C)c1nnc(S(=O)(=O)Cc2cccc(C)c2)o1` (stereo not given in full) gave VCAM1 pot inactive.
`CCc1ccc(C(=O)NC(CC(C)C)C(=O)O)cc1` (stereo not given) gave VCAM1 pot inactive.
Screening COc1ccc2c(C(=O)CN(C)C3CCCCC3)c[nH]c2c1 returned VCAM1 pot inactive.
O=S(=O)(NCc1ccccc1)c1ccc(S(=O)(=O)N(Cc2ccccn2)C2CCCC2)cc1 was read as VCAM1 pot inconclusive and VCAM1 pot confirm inactive.
For Cc1cc(C(F)(F)F)nn1CC(=O)Nc1ccc(Br)c2cccnc12 the results were VCAM1 pot inactive.
Cc1ccccc1CSCCNC(=O)CCSc1ccccc1 was read as VCAM1 pot inactive.
`Cc1ccccc1SCC(=O)Nc1cccc(C#N)c1` gave VCAM1 pot inactive.
For c1ccc2cc(OCc3nc4ccccc4[nH]3)ccc2c1 the results were VCAM1 pot 65.5 and VCAM1 pot confirm inactive.
For COc1ccc(C(=O)Nn2c(C)nnc2-n2nc(C)cc2C)cc1OC the results were VCAM1 pot 43 and VCAM1 pot confirm inactive.
Cc1ccc(S(=O)(=O)c2c(C)cc(C)nc2Oc2cccc(C(F)(F)F)c2)cc1 was read as VCAM1 pot inactive.
`CC(C)c1ccc(Oc2cccc(C(=O)/C(C#N)=C/N(C)C)c2)cc1` gave VCAM1 pot inactive.
CC1(C)CC(=O)c2cnc(N3CCc4ccccc4C3)nc2C1 was read as VCAM1 pot inactive.
Cc1ccc(-c2cc(=O)[nH]c3ccccc23)cc1 was read as VCAM1 pot inactive.
O=C(NCCCNC(=O)c1ccco1)c1ccco1 was read as VCAM1 pot inactive.
Cc1c(NC(=O)N(C)C)c(=O)n(-c2ccccc2)n1C was read as VCAM1 pot inactive.
Screening CCOc1ccc(-c2nc(C#N)c(NC3CC3)o2)cc1 returned VCAM1 pot inactive.
For COC(=O)C1=C(C)N(c2ccc(F)cc2)C(=O)C1 the results were VCAM1 pot inactive.
`CCSc1nc(O)c(Cc2ccccc2)c(=O)[nH]1` gave VCAM1 pot inactive.
Screening Cc1cc(=O)oc2ccc(OCC(=O)N3CCC(C)CC3)cc12 returned VCAM1 pot inactive.
COc1ccccc1-c1nnc(SC2CCc3ccccc3NC2=O)s1 (stereo not given) was read as VCAM1 pot inactive.
`CCc1ccc(NC(=O)Cn2c(=O)n(CCCC(=O)NCc3ccco3)c(=O)c3ccccc32)cc1` gave VCAM1 pot inconclusive and VCAM1 pot confirm inactive.
For Cc1nc(N2CCN(C(=O)c3ccc(Cl)cc3)CC2)c(C#N)c2c1COC(C)(C)C2 the results were VCAM1 pot 50 and VCAM1 pot confirm inactive.
Screening CCOC(=O)c1cc(CC)sc1NC(=O)Cc1ccccc1 returned VCAM1 pot 35 and VCAM1 pot confirm inactive.
For Cc1ccc(N2CCN(C(=O)N3CCCC3)CC2)cc1C the results were VCAM1 pot inactive.
`O=C(CSc1nnc(Cc2cccs2)n1-c1ccccc1)NCc1ccc2c(c1)OCO2` gave VCAM1 pot inactive.
`CC(C(=O)Nc1ccccc1Sc1ccccc1)N(c1ccccc1)S(C)(=O)=O` (stereo not given) gave VCAM1 pot inactive.
`O=C(Nc1ccccc1)N(CCN1CCOCC1)Cc1ccccc1F` gave VCAM1 pot inactive.
`COc1cc(C2NC(=O)NC(C)=C2C(=O)OCC2CCCO2)ccc1O` (stereo not given) gave VCAM1 pot inactive.
For CC(=O)NC(Cc1ccccc1)C(=O)N1CCN(C(=O)c2cccs2)CC1 (stereo not given) the results were VCAM1 pot inactive.
For Cn1c(=O)cc(OCC(=O)NC2CCCCC2)c2ccccc21 the results were VCAM1 pot inactive.
`CCOC(=O)CSc1nnc(CNC(=O)c2ccc(OC)cc2OC)n1-c1ccc(OC)cc1` gave VCAM1 pot inactive.
For CN1CC(=O)Nc2ccc(F)cc2C1=O the results were VCAM1 pot inactive.
For CCOC(=O)c1cc(-c2ccc(OC)cc2F)nc2c1c(C)nn2CCC#N the results were VCAM1 pot 33.6 and VCAM1 pot confirm inactive.
For COc1ccc(C(=O)Nc2nc3ccccc3[nH]2)cc1OC the results were VCAM1 pot inactive.
`O=C(Nc1ccc2nsnc2c1)c1ccc2c(c1)OCO2` gave VCAM1 pot inactive.
For COC(=O)NNC(=O)c1ccccc1C the results were VCAM1 pot inactive.
Screening O=S(=O)(c1ccc2c(c1)nc(COc1ccc(Cl)cc1)n2CC1CCCO1)N1CCOCC1 (stereo not given) returned VCAM1 pot inactive.
CCSc1nc2ccccc2n1C(=O)/C=C\c1ccc(OC)c(OC)c1 was read as VCAM1 pot inactive.
`CC1(C)N=C(/C=N/O)CN1O` gave VCAM1 pot inactive.
